# Hits are enriched below; roughly 1.7% of the tested compounds scored in any of these assays.
# KCNH2 3.1 inh: qHTS for Inhibitors of KCHN2 3.1: Mutant qHTS; activity change, % (tested at about 1.8 µM); AID 720553, 2013; hit rate 0.95% among 340,000; U2OS KCNH2 3.1, thallium flux FluxOr; active compounds read low;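 active = maximum activity change below -70%; inconclusive = maximum activity change from -70% to -50%; inactive = maximum activity change above -50%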;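 note: thallium influx rate constant from kinetic fluorescence after stimulation buffer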
#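 Kinetic fluorescence (2 min after stimulation buffer) measures Tl+ influx through KCNH2 3.1 expressed by viral transduction in U2OS cells; the rate constant is normalized against DMSO controls serving as positive and negative references.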
# RXFP1 agonist: qHTS Assay for Agonists of the Relaxin Receptor RXFP1 | Relaxin receptor 1 (Homo sapiens), Q9HBX9 | HEK293T-RXFP1 cAMP TR-FRET, 30 min; response scale: percent of porcine relaxin response, buffer zero | Potency, µM (highest dose often 57.5 µM), inactives show at the top dose activation, usual class: activators | hit rate 0.3% among 370,000 | AID 2676, 2010; active = well fitted activation curve with a large enough effect; inconclusive = small, poorly fitted or top-dose-only effect; note: potency is the fitted concentration of half-maximal effect; nearly all actives have a fitted effect of over 60% in size
# Target sequence (Q9HBX9 whole entry, looked up): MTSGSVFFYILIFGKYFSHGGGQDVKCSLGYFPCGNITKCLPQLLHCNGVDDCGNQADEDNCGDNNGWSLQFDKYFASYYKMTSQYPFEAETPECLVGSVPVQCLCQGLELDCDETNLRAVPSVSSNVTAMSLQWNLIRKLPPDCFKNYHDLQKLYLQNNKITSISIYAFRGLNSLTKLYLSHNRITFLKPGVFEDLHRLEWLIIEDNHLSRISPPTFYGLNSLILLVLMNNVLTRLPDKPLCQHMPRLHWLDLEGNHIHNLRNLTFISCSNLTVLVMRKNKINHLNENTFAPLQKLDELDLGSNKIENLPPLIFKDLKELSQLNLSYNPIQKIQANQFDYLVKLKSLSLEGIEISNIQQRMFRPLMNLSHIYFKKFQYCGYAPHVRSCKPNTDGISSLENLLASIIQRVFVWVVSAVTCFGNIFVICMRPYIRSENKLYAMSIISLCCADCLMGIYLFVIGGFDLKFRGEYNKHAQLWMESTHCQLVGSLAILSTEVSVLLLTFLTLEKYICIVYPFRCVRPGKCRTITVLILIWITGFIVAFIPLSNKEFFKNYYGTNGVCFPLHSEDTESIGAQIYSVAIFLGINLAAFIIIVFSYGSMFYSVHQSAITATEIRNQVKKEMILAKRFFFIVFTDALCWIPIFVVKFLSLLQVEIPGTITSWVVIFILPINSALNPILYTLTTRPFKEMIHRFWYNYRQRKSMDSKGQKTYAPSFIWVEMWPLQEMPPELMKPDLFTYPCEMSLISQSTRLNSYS
#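 Agonist response is measured as cAMP accumulation in an RXFP1-transfected HEK293T line under PDE4 inhibition. Values are scaled between buffer-only and 29 nM porcine relaxin, and EC50s come from standard Hill equation fits.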
# Akt phos inh: HTS Assay for Inhibitors of Akt Phophorylation: Primary Screen; AID 651550, 2012; hit rate 0.32% among 360,000; activity change, % for hits at 50 µM; Neuro2A IGF-stimulated pAkt S473 HTRF, 20 min; active compounds read low; in the data active = activity change below about -80%; inconclusive = mostly about -51% to -80%
#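 Neuro2A cells in DMEM with 0.5% FBS, overnight at 37 deg C, given compound at single 50 µM final, then IGF (6 nM final) for 20 min at 37 deg C. Lysed; phospho-Akt Ser473 by HTRF after 24 h, 665/615 ratio.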
# KCNH2 WT inh: qHTS for Inhibitors of KCHN2 3.1: Wildtype qHTS. Voltage-gated inwardly rectifying potassium channel KCNH2 (Homo sapiens), Q12809. U2OS, BacMam KCNH2, thallium flux FluxOr; active compounds read low. hit rate 0.37% among 340,000. activity change, % at 1.84 µM;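 active = maximum activity change below -70%; inconclusive = maximum activity change between -70% and -50%; inactive = maximum activity change above -50%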
#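 U2OS cells were transduced with wild-type KCNH2 virus (2.03 x 10^8 / mL) for 4 h at room temperature, then cultured overnight at 37 C. Thallium flux was read with FluxOr dye. Rate constants were normalized to DMSO controls.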
# RXFP1 antag: qHTS Assay for Antagonists of the Relaxin Receptor RXFP1 | HEK293-RXFP1, relaxin-stimulated cAMP HTRF, 30 min; active compounds read low | activity change, negative = inhibition, % at 57.5 µM | hit rate 0.59% among 350,000;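 active = activity change of -60% or lower, but not beyond a set lower limit; inconclusive = change between -60% and -40%, or beyond the set limit; inactive = change above -40%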
# Numbers without * were called inactive; i = inactive; ? = inconclusive; · = no result given. % is set by controls: 0 for no effect and ±100 for the full control effect.
SMILES,KCNH2 3.1 inh,RXFP1 agonist,Akt phos inh,KCNH2 WT inh,RXFP1 antag
CC(C)Oc1ccc(C(=O)Nc2cccc(S(=O)(=O)N3CCCC3)c2)cc1,-125.3*,·,i,14.6,-4.1
COc1ccc(Cl)cc1NC(=O)N1CCC2(CC1)Oc1ccccc1C(=O)N2Cc1ccc(F)cc1,·,-2.0%,·,·,-24.3
COCCn1c(-c2ccc(F)cc2)nc2oc3cc(OC)ccc3c(=O)c2c1=O,-90.8*,-0.2%,i,-1.9,10.5
CC(=O)n1cc(N(C(=O)CCl)c2ccc(Cl)cc2)c2ccccc21,-5.2,-2.7%,i,-5.0,-14.2
CCCNC(=O)COC(=O)c1cc(SC)ccc1Cl,0.0,3.3%,i,6.6,5.4
O=C(CN1CCCC(O)C1)N1c2ccccc2Sc2ccc(C(F)(F)F)cc21 (stereo not drawn),1.2,2.6%,i,5.8,-35.5
Cc1cc(C=O)c(C)n1-c1ccc(Oc2ccc([N+](=O)[O-])cn2)cc1,2.0,2.2%,i,-9.1,-10.5
CCOC(=O)c1c(NC(=O)CCC(=O)O)sc2c1CCCCC2,11.7,2.1%,i,-13.7,8.4
COc1ccc(S(=O)(=O)CCC(=O)N(C)c2ccc(OC)cc2OC)cc1,-5.8,-1.3%,i,-14.6,-11.6
CC(NC(=O)c1cccnc1)C(c1ccccc1)N1CCN(C)CC1 (stereo not drawn),-77.0*,-0.7%,i,-0.8,8.8
Cc1cc(C)c(NC(=O)COC(=O)Cc2cccs2)c(C)c1,-1.9,0.0%,i,6.6,-109.4*
CCCCCCc1nc2c(=O)[nH]c3ccccc3c2o1,-0.6,11.0%,-87.5%*,2.6,-13.8
COc1ccc2[nH]c3c(=S)nc[nH]c3c2c1,23.2,15.8µM*,i,-0.9,8.7
CC(C)CC1C(=O)N(Cc2cn(CCC3OCCCO3)nn2)CCS(=O)(=O)N1Cc1ccc(-c2ccncc2)cc1 (stereo not drawn),-156.9*,·,i,-139.4*,9.0
Cc1ccc(Nc2nc(N)nc(CN3CCCCCC3)n2)cc1,?,-0.5%,i,19.1,1.9
CCC1C(=O)CC(c2ccc([N+](=O)[O-])cc2)NC1c1ccc([N+](=O)[O-])cc1 (stereo not drawn),-79.1*,0.9%,i,-13.7,7.3
COc1ccc(-c2nc3ccccc3s2)cc1NC(=O)COc1ccc(C)cc1,·,3.0%,·,·,·
CCN(CC)S(=O)(=O)c1cc(NC(=O)c2ccc3c(c2)NC(=O)C(C)S3)ccc1C (stereo not drawn),-7.7,-0.3%,i,-12.8,-76.3*
O=C(c1ccc2c(=O)n3c(nc2c1)CCCCC3)N1CCCCC1,22.9,1.6%,i,-22.3,-107.9*
CCn1cc(-c2cc(C(F)(F)F)n3nc(C(=O)O)cc3n2)c(C)n1,-0.8,2.9%,-111.9%*,3.2,-2.1
O=C(CCN1CCCCC1)N/N=C/c1ccc(Br)cc1,-75.1*,3.1%,i,3.4,-15.6
N#C/C(=C\c1ccc(-c2ccccc2[N+](=O)[O-])o1)C(=O)N1CCOCC1,-79.3*,-0.6%,i,-0.3,13.2
CCCOc1ccc(CC(CC(=O)O)(C(=O)O)C(=O)O)cc1,3.1,2.2%,i,-3.6,-5.0
COc1ccc(NC(C)=O)cc1S(=O)(=O)N1CCN(C(=O)c2ccccc2F)CC1,6.9,0.0%,i,2.8,0.2
Cc1cc(C)nc(/N=C(\N)N(Cc2ccccc2)Cc2ccccc2)n1,-76.7*,2.3%,i,1.3,-3.8
SMILES,KCNH2 3.1 inh,RXFP1 agonist,Akt phos inh,KCNH2 WT inh,RXFP1 antag
Cc1ccc(-c2cc(=O)c3cc(F)ccc3[nH]2)cc1,-14.4,0.1%,i,4.7,·
O=C(Nc1ccc(N2CCN(C(=O)c3ccccc3F)CC2)cc1)c1cncc(Br)c1,-25.0,-2.7%,i,3.4,-82.2*
O=C(Nc1ccccc1Oc1cccnc1)C1CCCN(C/C=C/c2ccccc2)C1 (stereo not drawn),-85.0*,-3.3%,i,-19.2,-2.5
Cc1ccc(NCCC(=O)c2cccc([N+](=O)[O-])c2)c(C)c1,?,-1.7%,i,-5.3,-23.1
NS(=O)(=O)c1cccc(NC(=O)COC(=O)CCC(=O)c2cccs2)c1,-70.9*,·,i,-2.5,8.7
Cc1cc(Br)cc(C)c1OCC(=O)NNC(=O)c1cccs1,-13.5,-3.8%,i,-7.6,-16.7
CC(=O)c1cn(CC(=O)Nc2ccccc2C)c2ccccc12,6.5,0.6%,-111.3%*,2.2,24.6
O=C(CN1CCN(c2ccccn2)CC1)Nc1ccc(OC(F)(F)F)cc1,-5.7,0.9%,i,46.6,-15.5
COc1ccc(CN2C3CCC2CC(NC(=O)c2cccc(F)c2)C3)cc1 (stereo not drawn),-84.2*,0.0%,i,-25.9,-1.9
CCn1c(SCc2ccc(F)cc2Cl)nc(=O)c2c(C(=O)OC)cc(C3CC3)nc21,·,0.0%,·,·,-83.5*
COc1ccc(N(CC(=O)NCCSCc2ccccc2Cl)S(C)(=O)=O)cc1Cl,-74.1*,0.1%,i,-0.8,5.5
COC(=O)c1cccc(NC(=O)Nc2ccccc2OC)c1,-1.1,-0.4%,i,-10.5,-13.5
Cc1ccc(C)c(N2CCN(C(=O)CCn3c(=S)[nH]c4cc5c(cc4c3=O)OCO5)CC2)c1,-0.9,1.5%,·,4.2,-68.1*
Cc1ccc(C2=NN(CC(=O)NCc3cccnc3)C(=O)CC2)cc1,·,0.2%,·,·,·
CN1CCN(Cc2ccc(Sc3ccc(Cl)cc3)c([N+](=O)[O-])c2)CC1,-89.6*,-3.4%,i,-95.9*,2.9
Cc1ccc2[nH]c(=S)cc(C)c2c1,9.6,21.5%,i,1.9,-15.1
Fc1cccc(NC(=S)NCC(c2cccnc2)N2CCOCC2)c1 (stereo not drawn),21.8,-2.0%,i,-14.4,-5.6
CC(=O)Nc1ccc(NC(=O)C/C(C)=N/NC(=O)C(=O)Nc2ccc(C)c(Cl)c2)cc1,-84.2*,1.5%,i,-1.4,?
CN(C)CCn1cnc2c1c(=O)[nH]c(=O)n2Cc1ccccc1,3.5,-1.2%,i,-252.3*,-7.0
Cc1nc2ccccc2n1C1CCN(CC(=O)Nc2ccccc2Br)CC1,-91.3*,3.1%,i,?,-4.4
Cc1ccccc1NC(=O)CCN1CCN(C/C=C/c2ccccc2)CC1,-84.8*,0.0%,i,24.0,5.8
Cc1cccc[n+]1C1C(c2ccccc2)C(C#N)=C(C(=C=[N-])C#N)NC1(O)C1CC1 (stereo not drawn),4.1,15.4%,?,20.0,21.1
O=C(C1COc2ccccc2O1)N1CCN(c2ccc([N+](=O)[O-])cc2)CC1 (stereo not drawn),-73.2*,·,i,3.4,-23.6
CCn1c(C)nc2cc(C(=O)NNS(=O)(=O)c3c(C)c(C)cc(C)c3C)ccc21,-5.2,0.1%,-120.0%*,0.0,3.3
